Hits are enriched below; roughly 1.7% of the tested compounds scored in any of these assays.
FPRL1 binder – ligands of human FPRL1, also counter-screen for FPR ligands. P25090. FPRL1-expressing cells, fluorescent ligand binding inhibition, flow cytometry. inhibition, % (test concentration not listed). actives 0.3% (n = 24,000);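 also: 0% = buffer alone and 100% = receptor blocker peptide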
S aureus QS inh – inhibitors of bacterial quorum sensing in S. aureus; AID 527; actives 0.3% (n = 24,000); S. aureus RN6390 RNAIII-GFP reporter, AIP-induced, flow cytometry 3 h; inhibition, % at 2 µM;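 active = share of bacteria positive for the green fluorescent reporter and its mean brightness both inhibited by 50% or more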;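 also: 0% = AIP-stimulated control and 100% = unstimulated bacteria without AIP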
Prostate diff – LNCaP prostate cell differentiation activation | actives 0.56% (n = 24,000) | flow cytometry side scatter, 4 d | side scatter shift, % at 10 µM;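 active = side scatter shift above 30%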;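 also: androgen-responsive LNCaP prostate cancer cells in charcoal-stripped serum medium; percent of cells past a gate set so DMSO wells show 10% shift; higher shift means more granular cells and more differentiation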
FPR binder – binds the human formylpeptide receptor FPR | P21462 | FPR-expressing cells, fluorescent ligand binding, flow cytometry | inhibition, % (no concentration beside the values) | actives 0.74% (n = 24,000) | AID 440;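 also: 0% = buffer wells and 100% = receptor blocker peptide wells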
Target sequence (P21462 whole entry, looked up): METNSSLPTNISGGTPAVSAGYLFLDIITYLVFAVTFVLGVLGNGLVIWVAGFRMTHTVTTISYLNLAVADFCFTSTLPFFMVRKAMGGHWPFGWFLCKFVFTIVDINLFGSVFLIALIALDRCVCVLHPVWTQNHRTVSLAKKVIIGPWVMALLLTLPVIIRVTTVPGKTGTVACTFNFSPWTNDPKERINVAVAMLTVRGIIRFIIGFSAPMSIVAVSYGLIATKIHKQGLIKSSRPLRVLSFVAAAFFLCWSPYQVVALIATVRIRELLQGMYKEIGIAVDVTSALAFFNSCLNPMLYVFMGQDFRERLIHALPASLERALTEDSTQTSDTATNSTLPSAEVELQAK
* hit, by the source's call; . = not tested or not shown. Rule as the data show it, unless noted: active = inhibition above about 30%; inconclusive = no clear call, values can overlap the other calls; inactive = below that.

SMILES	FPRL1 binder	S aureus QS inh	Prostate diff	FPR binder
COC(=O)C(C)NS(=O)(=O)c1ccc(NC(C)=O)cc1 (stereo not drawn)	7.3	-1.4	11.0	-15.0
CN1CCN(c2ccccc2NS(=O)(=O)c2ccc3c(c2)CCN3C(=O)C2CCC2)CC1	-4.4	4.0	46.0*	0.6
O=C(c1ccc(N2CCN(C3CC(=O)N(c4ccc(F)cc4)C3=O)CC2)cc1)c1cccnc1 (stereo not drawn)	.	-2.0	.	.
CCOC(=O)c1ccccc1NC(=O)Cn1c(-c2nonc2N)nc2ccccc21	-1.9	17.4	32.0*	3.8
CC1CN(c2nc3ccccc3nc2C(C#N)C(=O)NCc2ccc3c(c2)OCO3)CC(C)O1 (stereo not drawn)	4.9	-0.6	2.0	-0.1
O=C1NCCN1Cc1ccccc1F	0.4	4.1	9.0	-0.4
COc1ccc(S(=O)(=O)NC(C)C(=O)Nc2cccc(C(C)=O)c2)cc1 (stereo not drawn)	47.0*	0.1	3.0	11.2
Cc1oc(-c2cccc(Cl)c2)nc1CN1CCC(C(=O)NCc2ccco2)CC1	-2.1	0.1	8.0	-1.9
Cc1noc(NS(=O)(=O)c2ccc(NC(=O)c3cnc4n(c3=O)CCS4)cc2)c1C	-2.8	4.7	8.0	4.3
CC1(C)S[C@@H]2[C@H](NC(=O)C(C(=O)O)c3ccccc3)C(=O)N2[C@H]1C(=O)O (stereo partly drawn)	7.7	-4.5	2.0	9.3
CN(C(=O)c1ccccn1)c1nnc(-c2cccnc2)s1	-0.3	-0.3	32.0*	-3.3
COC(=O)c1ccc(C2C(C(C)=O)=C(C)Nc3ncnn32)cc1 (stereo not drawn)	5.3	-3.5	13.0	0.8
CCOC(=O)CCC(=O)O[C@H]1[C@H](O[C@@H]2[C@@H](C)[C@H](O[C@H]3C[C@@](C)(OC)[C@@H](O)[C@H](C)O3)[C@@H](C)C(=O)O[C@H](CC)[C@@](C)(O)[C@H](O)[C@@H](C)C(=O)[C@H](C)C[C@@]2(C)O)O[C@H](C)C[C@@H]1N(C)C	-2.5	51.8*	1.0	-0.4
COc1cc2c3c(c1)/C(=C1/SC(NC(C)=O)=NC1=O)C(=O)N3C(C)(C)C=C2C	10.8	-1.0	8.0	30.3*
CCN1C(=O)/C(=C2\SC(=S)N(CCCOC)C2=O)c2ccccc21	32.8*	.	.	22.9
Cc1c(C(=O)NC2CC2)oc2ccc(S(=O)(=O)N3CCCCCC3)cc12	2.1	-1.5	5.0	5.2
O=S1(=O)CC(N2CCCCC2)C(N2CCCCC2)C1 (stereo not drawn)	-5.2	-0.8	14.0	2.2
COc1ccc(-n2c(Cc3cccn3C)nnc2SCC(=O)Nc2ccc(Cl)cc2)cc1	1.0	19.3	9.0	55.6*
COCCN1Cc2cccc(C(=O)NCc3ccc4c(c3)OCO4)c2C1=O	32.8*	-8.2	12.0	25.0
COc1ccc(Nc2nc(-c3sc(N)nc3C)cs2)cc1	3.4	56.2*	14.0	-7.4
Cc1cc(NC(=O)C2CCCCC2)nc2c1c(=O)oc1ccccc12	-15.2	-4.1	9.0	-14.9
O=C(COC(=O)c1cccc(S(=O)(=O)N2CCc3ccccc32)c1)NC1CCS(=O)(=O)C1 (stereo not drawn)	-3.3	5.8	8.0	-5.9
CC(C)N1C(=O)CCC1C(=O)N1CCCc2ccccc21 (stereo not drawn)	0.3	2.9	7.0	-14.9
CCC(=O)NC(C)C(c1cccs1)N1CCN(c2ccccc2)CC1 (stereo not drawn)	47.4*	-0.2	11.0	-3.9
CCN1CCCC1CNC(=O)C1CCN(Cc2nc(-c3cccc(Br)c3)oc2C)CC1 (stereo not drawn)	-6.3	-3.2	63.0*	-1.0
SMILES	FPRL1 binder	S aureus QS inh	Prostate diff	FPR binder
O=C(NCc1ccccc1)c1cnc2n(c1=O)CCS2	-0.6	-2.8	10.0	-0.4
O=C(OCn1nnc2ccccc2c1=O)c1cc2ccccc2o1	8.2	0.7	12.0	-1.8
COc1ccc(CNC(=O)c2ccc(NC(=O)C3CCCO3)cc2)cc1 (stereo not drawn)	-1.7	0.2	7.0	-7.4
COc1ccccc1Oc1c(C)oc2cc(OC(=O)c3ccco3)ccc2c1=O	0.5	.	.	92.8*
COc1ccc(-c2nnc(Nc3nc4c(OC)cccc4s3)o2)cc1	2.6	-2.9	3.0	51.6*
COc1cccc(C(=O)Nc2cc(C)c3c(=O)oc4ccccc4c3n2)c1	-1.0	4.8	4.0	3.4
CCN(CC)CCN1C(=O)C(=O)/C(=C(/O)c2c(C)[nH]c(C(=O)OC)c2C)C1c1ccccc1 (stereo not drawn)	15.7	.	.	30.5*
O=C(O)CCCNc1cc(N2CCC3(CC2)OCCO3)c2noc3c2c1C(=O)c1ccccc1-3	73.3*	24.4	5.0	31.8*
CC1(C)S[C@@H]2[C@H](NC(=O)[C@H](N)c3ccccc3)C(=O)N2[C@H]1C(=O)O	-1.2	50.3*	0.0	4.5
Cc1ccc(-c2cc(C(F)F)nc(N3CCC(C)CC3)n2)cc1	1.6	0.0	10.0	6.1
CCC(C)NC(=O)CS(=O)Cc1nc(-c2ccccc2C)oc1C (stereo not drawn)	0.3	-10.3	6.0	-1.9
Cc1cc(C)n(Cc2ccc(F)cc2)c(=O)c1C#N	2.3	-1.4	17.0	0.5
CCc1ccc2[nH]c(=O)c(CN(CCCN3CCOCC3)C(=O)Nc3ccc(F)cc3)cc2c1	.	92.9*	.	.
Cc1c(C(=O)NC2CCCc3ccccc32)oc2ccc(S(=O)(=O)N3CCOCC3)cc12 (stereo not drawn)	7.9	0.4	4.0	37.8*
COC(=O)c1cc(NC2c3ccccc3C(=O)N2CCN2CCOCC2)cc(C(=O)OC)c1 (stereo not drawn)	6.1	-1.3	13.0	6.8
CCOC(=O)N1CCN(c2cc(NCCC(=O)O)c3c4c(onc24)-c2ccccc2C3=O)CC1	60.6*	10.7	0.0	32.2*
Cn1nc(-c2ccc(Cl)cc2)c2cc(C(=O)NCCN3CCOCC3)sc21	2.9	1.5	9.0	-0.9
COc1ccc(-c2noc(CCC(=O)NCCCN3CCC(Cc4ccccc4)CC3)n2)cc1	1.5	-1.3	32.0*	-2.8
CCN(CC)c1ccc(C=N/C(C#N)=C(\N)C#N)cc1	68.3*	7.1	19.0	4.3
CC1CCOC2(O1)C(=O)N(CN1CCN(c3ccccc3F)CC1)c1ccccc12 (stereo not drawn)	-1.0	-1.3	10.0	0.6
CN(CC(O)COc1ccc(OCC(O)CN(C)C2CCCCC2)cc1)C1CCCCC1 (stereo not drawn)	-4.4	-3.9	37.0*	-1.1
O=c1cc(N2CCN(Cc3ccccc3)CC2)[nH]c(=O)n1Cc1ccc(F)cc1	4.3	6.4	20.0	6.3
O=C1C2ON(c3ccccc3)C(c3cccnc3)C2C(=O)N1c1ccccc1 (stereo not drawn)	5.3	-0.7	8.0	23.0
CC1(C)CC(=O)c2cc(OCC(=O)NCCCN3CCN(c4ccccc4F)CC3)ccc2O1	-2.3	4.6	30.0*	3.6
COc1ccccc1-c1c(C)oc2cc(OC(=O)c3ccco3)ccc2c1=O	-1.3	.	.	68.3*
CC1CCN(S(=O)(=O)c2ccc3c(c2)oc(=O)n3CC(=O)NCc2ccc3c(c2)OCO3)CC1	-4.5	66.6*	20.0	38.8*
Cn1cccc1Cc1nnc(SCC(=O)Nc2ccccc2)n1-c1ccc(F)cc1	-4.7	60.6*	4.0	2.0
Cc1cccc(C)c1NS(=O)(=O)c1c(C)[nH]c(=O)[nH]c1=O	2.2	-0.5	18.0	1.6

Screening data deposited in PubChem BioAssay by NMMLSC.
